# D1 agonist – agonists of human D1 dopamine receptor; HEK293 T-REx D1 cells, calcium flux, agonist mode; activation, % at 2 µM; 360,000 tested, 1% active; further: 0% is about no effect
#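 Tetracycline-induced HEK293 TREx D1 cells, force-coupled to calcium signalling, were dye-loaded with a no-wash calcium kit. Compound was pin-added after a 10 s baseline. Fluorescence was read kinetically at 1 cycle/s for 180 s, with calcium rises flagged as agonism.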
# D1 antagonist – antagonists of human D1 dopamine receptor; P21728; HEK293 TREx D1 cells, calcium flux, dopamine EC80; active compounds read low; activity change, negative = inhibition, % at 10 µM; 360,000 tested, 3.2% active; AID 504652; in the data active means activity change below about -30%; further: on the % scale 0 is the no-effect control and ±100 the full control effect
#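 Cells carrying a force-coupled, tetracycline-inducible human D1 receptor report calcium flux. Each well gets a 10 s baseline, compound with 180 s monitoring, then an EC80 dopamine stimulus with a second 180 s kinetic read.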
# TRHR PAM – TRH receptor (human) allosteric enhancement; AID 493056; enhancement, % at 2 µM; P34981; TRHR cells, fluo-8 calcium fluorescence, EC20 TRH enhancement; 360,000 tested, 0.66% active; in the data active means enhancement above about 30%; further: 0% is about no effect
# Target sequence (P34981 whole entry, looked up): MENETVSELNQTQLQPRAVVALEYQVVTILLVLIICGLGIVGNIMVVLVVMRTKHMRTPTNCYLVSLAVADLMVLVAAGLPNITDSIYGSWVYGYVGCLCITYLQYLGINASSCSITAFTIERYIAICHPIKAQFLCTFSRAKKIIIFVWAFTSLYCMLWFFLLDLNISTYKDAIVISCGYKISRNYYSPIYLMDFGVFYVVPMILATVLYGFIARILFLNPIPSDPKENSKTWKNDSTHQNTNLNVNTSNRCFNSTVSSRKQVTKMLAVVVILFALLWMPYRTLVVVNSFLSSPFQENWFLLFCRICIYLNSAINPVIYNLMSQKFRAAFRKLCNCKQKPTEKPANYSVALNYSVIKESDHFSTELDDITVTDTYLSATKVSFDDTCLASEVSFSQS
#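 Enhancer read-out: after compound pinning and an initial kinetic agonist-mode read, an EC20 of TRH (10 nM final) was injected and fluo-8 calcium signal (Ex 480/Em 530) followed at 1 s/cycle for 100 cycles in TRHR-expressing cells.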
# TRHR ag – TRH receptor (human) agonism. AID 493084. TRHR cells, calcium flux fluo-8, FDSS agonist mode. activation, % at 2 µM. 360,000 tested, 0.18% active; further: 0% is about no effect
#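 Agonist-mode FDSS calcium read (Ex 480/Em 530, 1 s cycles) in 1536-well TRHR cells with fluo-8 dye, after 10-cycle baseline and 23 nL compound addition; TRH at EC20 (10 nM final) added afterwards for the enhancer phase.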
# USP1 inh – inhibitors of human USP1/UAF1 deubiquitinase | recombinant USP1/UAF1, Ub-Rhodamine cleavage fluorescence | 390,000 tested, 0.23% active | AID 743255 | O94782 | Potency, µM (top dose mostly 57.1 µM), for inactives: top-dose activity change, negative = inhibition, usual class: inhibitors; active means well fitted inhibition curve with a large enough effect; inconclusive means small, poorly fitted or top-dose-only effect; inactive means no such curve, though single readings can be large or run the other way; further: potency means the concentration at half of the fitted maximal effect; on the % scale 0 is the no-effect control and ±100 the full control effect; nearly all actives have a fitted effect of over 60% in size
#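 High-throughput fluorogenic screen: 1nM USP1/UAF1 complex, Ub-Rho substrate 150nM final, 50mM HEPES pH 7.8 with 0.5mM EDTA, 0.1 mg/ml BSA, 1mM TCEP and 0.01% Tween-20.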
# D1 PAM – enhances dopamine response at the human D1 receptor. P21728. HEK293 TREx D1 cells, calcium flux, dopamine EC20 potentiation. potentiation, % at 10 µM. 360,000 tested, 0.036% active. AID 504651; in the data active means potentiation above about 30%; further: 0% is about no effect
# * = called active by the depositor; u = inconclusive; x = no result given. Sampled rows, rich in hits. Any-hit rate of the full collection: about 4.4%. Unless noted, no stated cut-off is given here; in the data, active means activation above about 30%; inactive means the rest.
SMILES,D1 agonist,D1 antagonist,TRHR PAM,TRHR ag,USP1 inh,D1 PAM
CC1CN(CC(O)COc2ccccc2C(C)(C)C)CC(C)O1 (configuration not stated),124*,-31*,-3,-2,-17%,-3
COCCN(CC(=O)Nc1cccc(C)c1C)C(=O)c1ccc2ccccc2n1,1,-12,32*,0,-9%,3
O=C1COc2ccc(S(=O)(=O)Nc3ccc4c(c3)OCO4)cc2N1,6,-32*,0,0,-25%,1
Cc1ccc2[nH]c(=O)c3cc(C(=O)NC4CCC(C)CC4)sc3c2c1 (configuration not stated),1,-43*,0,0,-13%,-5
OCCCNc1ncnc2c1cnn2-c1ccc(Cl)cc1,16,-36*,2,-1,-16%,-11
Cc1ccc2c(c1)C1CN(C)CCC1N2C(=O)c1cccc(S(=O)(=O)N(C)C)c1 (configuration not stated),5,-7,4,1,-14%,-7
CCCCC(=O)Nc1cccc(C(C)O)c1 (configuration not stated),2,-4,0,0,x,-8
Cc1noc(-c2ccc(C(F)(F)F)cc2)c1NC(=O)Nc1ccc(Cl)cc1,25,-42*,-11,0,-17%,-13
CCN1C(=NCCN2CCOCC2)N[C@@H](CCc2ccccc2)C(C(=O)OC)=C1C,1,4,-11,0,x,3
Cc1cc(-c2nnc(SCCC(=O)Nc3ccccc3)o2)no1,3,-3,6,1,-15%,4
Cc1ccc(C(=O)NNc2cc(N3CCCC3)nc(N3CCCC3)n2)cc1,x,x,x,x,14µM*,x
CN1CCc2cc(O)c(O)cc2C(c2ccccc2)C1 (configuration not stated),0,-88*,-6,1,21%,-7
Cc1[nH]c(C(=O)O)c(C)c1C(=O)OC(C)C,0,-53*,-4,0,0%,-6
CCOC(=O)c1ccc2c(c1)C1C=CCC1C(C(=O)O)N2 (configuration not stated),1,9,4,0,x,1
O=C(COC(=O)C1CCN(S(=O)(=O)c2cccs2)CC1)Nc1ccc(F)c(F)c1F,10,-36*,-5,0,-18%,-5
COc1ccc(-c2cn[nH]c2C)cc1,-1,-37*,31*,-1,-3%,0
Cc1ccc2c(C)nc(NC3=NCN(CCc4ccccc4)CN3)nc2c1,5,-43*,-3,0,x,-5
O=C(NC1CCCC1)C(c1ccncc1)N(C(=O)c1csnn1)c1ccccc1F (configuration not stated),-2,9,28,0,-17%,1
COc1cccc(CSc2nc3n(n2)C(c2cccnc2)C(C(=O)Nc2ccccc2C)=C(C)N3)c1 (configuration not stated),-1,-7,-2,0,-17%,-2
Cc1ccc(S(=O)(=O)N2CCN(Cc3ccccc3Cl)CC2)cc1,1,-8,-14,0,u,-1
CCC(C)[C@H](N)c1nnc(SCc2ccc(Cl)c(Cl)c2)o1 (some centres not stated),54*,1,7,-1,-24%,-3
CC(C)Sc1ncc(Cl)c(C(=O)N(Cc2ccc(N(C)C)cc2)C2CCS(=O)(=O)C2)n1 (configuration not stated),3,8,1,-1,-24%,1
CCN(CC)S(=O)(=O)c1cccc(-c2nnc(SCCOc3ccccc3C)o2)c1,33*,0,-7,5,-16%,-4
CN(C)CCNc1ncnc2c1cnn2-c1cccc(Cl)c1,37*,0,-3,1,-16%,-2
Cc1ccc(-n2nc(CO)c(C(=O)NCc3cccnc3)n2)cc1,1,-9,-2,-1,-10%,-1
SMILES,D1 agonist,D1 antagonist,TRHR PAM,TRHR ag,USP1 inh,D1 PAM
COc1cc(OC)cc(-c2nc3n(n2)C(c2ccccc2)C(C(N)=O)=C(C)N3)c1 (configuration not stated),0,7,-2,0,4%,2
Fc1ccccc1NC(=S)N(CCN1CCCCCC1)Cc1cccs1,5,-32*,1,0,-11%,-11
O=C(NCc1ccc2c(c1)OCO2)C(=O)NCC1OCCN1S(=O)(=O)c1ccc(Br)cc1 (configuration not stated),8,-7,0,0,-26%,-5
COc1cccc(-c2c(C(=O)N/N=C/c3ccsc3)nnn2-c2nonc2N)c1,163*,29,2,0,-7%,15
O=C(NCc1ccc2c(c1)OCO2)C(=O)NCC1OCCN1S(=O)(=O)c1ccc(Cl)cc1 (configuration not stated),3,-31*,-4,-1,-14%,-3
COCc1nc2cccnc2n1C1CCN(S(=O)(=O)N(C)C)CC1,1,1,-18,0,-18%,-1
Cc1cccn2c(=O)c(C(=O)NCCc3ccccc3)c(O)nc12,1,18,2,0,-13%,-2
COc1ccc(CCNC(=O)Cn2c(-c3cccs3)cc3cc(F)ccc32)cc1OC,4,-17,-6,-1,u,-4
C#CCOCCOCCOCCNc1nc(N2CCN(C(=O)[C@H](Cc3cc4ccccc4[nH]3)n3cc([C@@H](N)C(C)CC)nn3)CC2)nc(N2CCN(C(=O)[C@H](CCCCN)n3cc([C@@H](N)CO)nn3)CC2)n1 (some centres not stated),0,-35*,-3,1,x,-4
O=[N+]([O-])c1ccc(Sc2nc3ccccc3o2)c([N+](=O)[O-])c1,4,-23,30*,-1,-22%,-2
c1ccc(CN2CCC(Nc3ncnc4sccc34)CC2)cc1,11,-26,-3,1,4%,-5
O=C(CSc1cc([N+](=O)[O-])cc(S(=O)(=O)Cc2ccccc2)c1)NC1CC1,2,-40*,-1,0,9%,-9
Cc1ccc(NC(=S)NC(=O)c2ccc(-c3ccc(Cl)cc3)o2)c(O)c1,1,5,3,-3,-15%,-17
COc1ccc(C2CC(=O)c3cc(-c4nc(-c5ccc(C)cc5)cs4)c(=O)[nH]c3C2)cc1 (configuration not stated),6,-10,6,2,-9%,-1
O=C(NCC1CCCN1S(=O)(=O)c1cccs1)c1ccc(Cl)cc1 (configuration not stated),2,4,-1,0,-7%,-3
CCOc1cc(CNCCc2ccc(S(N)(=O)=O)cc2)ccc1OCc1ccc(Cl)cc1,79*,-56*,8,4,-7%,-16
Cc1cccc(C(=O)Nc2cccc(OCc3cc(=O)n4ccccc4n3)c2)c1,-1,-71*,0,0,-11%,-6
Cc1nc2ccn(Cc3ccco3)c(=O)c2cc1C(=O)NCc1ccc(F)cc1,1,-13,2,-1,-8%,-4
NC(=Nc1ccc(Cl)cc1)c1ccccc1,71*,-53*,-19,31*,-6%,-3
CC(=O)c1cccc(N(CC(=O)NC2CCCC2)C(=O)c2csnn2)c1,10,-39*,2,1,-26%,x

# Assay outcomes from PubChem BioAssay.
